In PubChem BioAssay AID1825 (The Scripps Research Institute Molecular Screening Center, 2009) one finds inhibition data, which are given here for 98 molecules.

Hit rate of the full screen: of about 290,000 compounds, about 2,300 (0.79%) were called active. The sample holds actives, similar compounds and a random draw of the others, so the mix is not that of the screen. Unmarked numbers belong to inactive results. Cut-off read from the data, not from the text of the source: active = inhibition above about 22%; inactive = the rest.

A short description of this experiment: cytotoxicity in IEC-6 intestinal epithelial cells, primary screen, cytotoxicity control for KLF5 inhibitor project, cell-based, luminescence (AID 1825).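 Note: 0% = plate median of test compound wells and 100% = cytotoxic reference compound wells.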 The following applies: IEC-6 cytotoxicity, luminescence viability; at 5 µM; stronger effect = higher value.
In the case of `Cc1ccccc1N1CC(C(=O)Nc2nnc(SCCC3OCCO3)s2)CC1=O` (stereo not drawn), the inhibition – broadly, the relative decrease from the control value, in per cent – was -3.4%.
Regarding `Cn1c(=O)cc(OCC(=O)N2CCN(c3ccccc3F)CC2)c2ccccc21`, the inhibition is -5.1%.
Take `CC(C)c1cc(C(=O)N/N=C/C(Br)=C/c2ccccc2)n[nH]1`: the inhibition is 37.9% (active).
Regarding `CCN1/C(=C/c2ccc3ccc(C)cc3[n+]2CC)Sc2ccccc21`, the inhibition was 33.6% (active).
For `CCSc1nnc(NC(=O)c2ccc(C)cc2)s1`, the inhibition was 2.1%.
In the case of `CN(C)c1nc(=Nc2cccc(Cl)c2)ss1` it was 56.2% (active); in that of `Cc1ccc(NC(=O)Cn2nnc(C(=O)NCc3ccco3)c2N)c(C)c1`, -1.1%; in that of `CN(C)CCCNC(=O)c1cc(C(=O)Cc2ccc(Cl)cc2)c[nH]1`, 2.2%.
The value for `COc1ccc(C)cc1-n1nnnc1SCc1nc2ccccc2c(=O)[nH]1` was 3.2%.
In the case of `COc1ccccc1C(C)NC(=O)Cc1ccsc1` (stereo not drawn) it was 1.9%; in that of `COc1cc(NS(=O)(=O)c2ccc3ccccc3c2)c2ncccc2c1`, 93.3% (active); in that of `CCOc1ccc(NC(=O)CC(Cc2ccc(Cl)cc2)C(=O)O)cc1` (stereo not drawn), 5.3%.
With `O=C(NCCCN1CCOCC1)c1cc(-c2cccc(O)c2)on1`, the inhibition is -0.6%.
As for `Cc1cccc(NC(=O)c2ccc(S(=O)(=O)N(C)CC3CCCO3)cc2)c1C` (stereo not drawn), the inhibition was -2.6%.
For the molecule `CCCCCCn1cc(C(=O)O)c(=O)c2cc(F)c(N3CCCCC3)cc21`, the inhibition was 2.5%.
Consider `Cc1cc(C(=O)NC2CCCc3c2cnn3-c2cccc(C)c2C)c(C)o1` (stereo not drawn), for which the inhibition is 4.8%.
In the case of `CCOC(=O)c1ccc(NC(=O)c2cccnc2)cc1` it was -6.9%.
In the case of `COc1ccc(/C=C(\C#N)c2c[nH]c3ccccc23)cc1` it was 86.1% (active); in that of `COCCN1C(=O)C(=O)/C(=C(/O)c2ccc(S(=O)(=O)N3CCOCC3)cc2)C1c1ccc(OC)c(OC)c1` (stereo not drawn), 5.3%; in that of `Cc1ccc(NS(=O)(=O)c2ccc(C)c(NC(=O)COc3ccc4ccccc4c3)c2)c(C)c1`, -2%.
The value for `CC1CCCN(S(=O)(=O)c2ccc(-c3ccc(=O)[nH]n3)o2)C1` (stereo not drawn) was 2.6%.
On to `CCN(CC(=O)NCCCN1CCOCC1)S(=O)(=O)c1cc(Cl)ccc1Cl`, for which the inhibition was 0.6%.
In the case of `CCCc1cc(=O)oc2c(C)c(OCC(=O)NCc3ccccn3)ccc12` it was -5.9%; in that of `COc1cc2c(cc1OC)CN(C(=O)c1cc(=O)c3ccccc3o1)CC2`, 18.2%; in that of `CN1CCC(CN)(N2CCN(c3ccccc3)CC2)CC1`, -4.9%.
On to `CCOC(=O)C(C(=O)OCC)C(C#N)c1ccccc1` (stereo not drawn), for which the inhibition was 3.7%.
In the case of `Cc1cc(Oc2ccc(Cl)cc2)nc(SCC(=O)c2ccccc2)n1` it was 1.9%; in that of `COc1ccc(/C=N/Nc2nc3ccccc3c(=O)[nH]2)cc1`, 1.1%; in that of `Cc1cc(C)n2nc(CNS(=O)(=O)c3c(F)c(F)c(F)c(F)c3F)nc2n1`, 31.5% (active).
The value for `COc1ccc(S(=O)(=O)Nc2ccc3c(c2)OCO3)cc1Cl` was 0.7%.
Regarding `Cc1cccnc1NC(=O)c1cccc(S(=O)(=O)N2CCN(c3ccc(F)cc3)CC2)c1`, the inhibition was 2.3%.
In the case of `CC[n+]1cc(C)ccc1/C=C/c1ccc(N(C)C)cc1` it was 38.6% (active).
Regarding `CC1(C)C(C=C(Cl)Cl)C1C(=O)N(Cc1ccc(Cl)cc1)C1CCS(=O)(=O)C1` (stereo not drawn), the inhibition was -12.5%.
As to `COc1cc(C(=O)NN(CCC#N)C2=NS(=O)(=O)c3ccccc32)cc(OC)c1OC`, the inhibition is -4.2%.
Take `CC(C)CC(=O)N1CCN(Cc2ccccc2Br)CC1`: the inhibition is 1.6%.
In the case of `CSCc1nnc(NC(=O)c2ccc(S(=O)(=O)N3CCCCC3C)cc2)o1` (stereo not drawn), the inhibition is -0.9%.
Consider `Cc1cccc(/C=N/NC(=O)CNc2cccc3ccccc23)n1`, for which the inhibition is 37.6% (active).
The value for `CCOC(=O)N1CCN(C(=O)c2cn(C)c3ccc(S(=O)(=O)N(CC)CC)cc3c2=O)CC1` was -5.4%; that for `Cc1nn(C(C)C(=O)NCCC2=CCCCC2)c(=O)c2nn(-c3ccccc3)c(C)c12` (stereo not drawn) was -2.9%; that for `CCc1c(C)nc2c(-c3ccccc3)c(C)nn2c1Nc1ccc(NC(C)=O)cc1` was -10.5%.
Consider `COc1cccc(CNC(=O)c2nnn(CC(=O)Nc3cc(Cl)ccc3C)c2N)c1`, for which the inhibition was 19.7%.
In the case of `CC(=O)NC(Cc1c[nH]c2ccccc12)C(=O)NCCc1ccccc1` (stereo not drawn) it was -0.3%.
Turning to `Cc1ccc(C(=O)/C=C/c2c(C)nn(-c3ccccc3)c2Cl)cc1`, the inhibition is 7.3%.
Take `CSc1nc2ccc(NC(=O)c3c(F)cccc3F)cc2s1`: the inhibition is 8.5%.
The value for `Cc1nc2ccccc2n1CC(O)c1ccccc1` (stereo not drawn) was 0%; that for `O=S(=O)(c1ccc(Br)cc1)n1ccc2ccccc21` was 3.2%.
Take `COc1cccc2cc(-c3cc(=O)oc4cc(C)c(O)cc34)oc12`: the inhibition was -3.7%.
In the case of `CCN(CC)CCN1C(=O)C(=O)/C(=C(/O)c2cnn(-c3ccccc3)c2C)C1c1cccs1` (stereo not drawn) it was 3.3%; in that of `CC(=O)NCCc1ccc(S(=O)(=O)Nc2ccc(C)c(S(=O)(=O)N3CCOCC3)c2)cc1`, 2.5%.
The value for `COc1ccc(S(=O)(=O)N(CC(=O)N/N=C/c2ccccc2C(=O)O)c2ccccc2OC)cc1` was 2.9%; that for `CN(Cc1ccccc1)S(=O)(=O)c1nnc(NC(=O)c2ccccc2F)s1` was 4.7%; that for `O=C(c1ccc(OC2CCN(Cc3ccccn3)CC2)cc1)N1CCCCCC1` was -0.7%.
In the case of `COc1cccc(C(=O)Nc2ccc(N3CCN(C(=O)c4ccco4)CC3)cc2)c1` it was 45% (active); in that of `Cn1c(=O)oc2cc(S(=O)(=O)NCCC(=O)NCc3ccccc3Cl)ccc21`, 0.7%; in that of `COc1cc(N=Cc2c(O)c3ccccc3oc2=O)c(OC)cc1Cl`, 2.7%.
`CCOc1cc(/C=N/Nc2cc(C)nc3ccc(C)cc23)ccc1O`: the inhibition was -8.1%.
As to `COCCOC(=O)c1[nH]c2c(c1C)C(=O)CC(c1ccc(OC)cc1)C2` (stereo not drawn), the inhibition is 2.6%.
The value for `Cc1ccc(-c2cc(=O)c3ccc(F)cc3[nH]2)cc1` was -6.3%.
In the case of `Cc1cccc2c1N(CC(=O)OC(C)C)C(=O)C2=O` it was 2.7%; in that of `O=C(CSc1nnc2ccc(-c3ccncc3)nn12)N1CCCCC1`, -4.1%.
In the case of `COc1ccc2oc(=O)cc(-c3cc4ccccc4o3)c2c1` it was 2.8%; in that of `Cc1ccccc1-c1nc(C#N)c(NCc2ccco2)o1`, -5.6%.
For the molecule `CC(=O)Nc1ccc(Nc2c3ccccc3nc3ccccc23)cc1`, the inhibition is 95.3% (active).
In the case of `CNC(=O)C1CCN(S(=O)(=O)c2c(C)noc2/C=C/c2cccc(C)c2)CC1` it was -7.8%; in that of `CC(C)(C)Nc1nc(-c2ccccn2)nc2ccccc12`, 91.3% (active); in that of `COc1ccccc1Oc1ccc(N/C=C2/CCCC2=O)cc1`, -8.7%.
The value for `Cc1cnc(NC(=O)c2ccccn2)s1` was 8.9%; that for `Cc1ccc([N+](=O)[O-])cc1S(=O)(=O)N1CCCN(C)CC1` was 3.1%; that for `COc1cccc(-c2cc(C(=O)N3CCN(c4ccccc4OC)CC3)no2)c1` was 12.1%.
In the case of `COc1ccc(CS(=O)/C(Cl)=C(/Cl)C(=O)Nc2ccc(OC)nc2)cc1` (stereo not drawn) it was 102% (active).
On to `CC(C)OC(=O)CN1C(=O)C(=O)c2ccccc21`, for which the inhibition was 24.8% (active).
On to `CCOC(=O)c1[nH]c2c(c1-c1ccccc1)C(=O)CC(c1ccc(Cl)cc1)C2` (stereo not drawn), for which the inhibition is 2%.
On to `NC(=O)c1oc2ccccc2c1NC(=O)CS(=O)(=O)c1ccccc1`, for which the inhibition is 6.1%.
In the case of `CCSc1nnc(-c2cc3c(s2)-c2ccccc2CC3)o1` it was 5.3%; in that of `Cc1ccc(S(=O)(=O)N(C)C2(C)CCS(=O)(=O)C2)cc1` (stereo not drawn), -8.7%.
In the case of `CCn1c(C)nc2c1C(=O)c1ccccc1C2=O` it was 22.2% (active); in that of `COc1ccccc1N1CCN(C(=O)c2ccc(Cl)c(S(=O)(=O)N3CCCC3)c2)CC1`, -2.9%; in that of `O=C(Cc1ccccc1)Nc1ccc(NC(=O)c2cccnc2)cc1`, 0.2%.
In the case of `Nc1c(C(=O)NCc2ccccc2)nnn1Cc1cccc(Cl)c1` it was 24.6% (active); in that of `CC(=O)Nc1ccc(Nc2ncnc3c2nnn3Cc2ccccc2Cl)cc1`, 1.1%.
Regarding `Cc1ccc(N2CC(C(=O)NCCS(=O)(=O)N3CCN(c4ccccc4)CC3)CC2=O)cc1` (stereo not drawn), the inhibition is -4.2%.
Turning to `COc1ccccc1NC(=O)c1ccc(N2CC3CC(C2)c2cccc(=O)n2C3)c(NC(=O)c2cccnc2)c1` (stereo not drawn), the inhibition was 2.1%.
As for `COc1ccc(CNS(=O)(=O)c2cc(-c3cc(C)no3)ccc2C(C)C)cc1`, the inhibition is 77.6% (active).
Consider `O=[N+]([O-])c1cccc(Nc2c3ccccc3nc3ccccc23)c1`, for which the inhibition is -0.9%.
For the molecule `Cc1cccc(-n2ncc(Cl)c(Cl)c2=O)c1`, the inhibition is 97.5% (active).
The value for `CCOC(=O)[C@@H]1[C@H]2COc3ccc(Br)cc3[C@H]2N2C(=O)N(c3ccc(Cl)cc3)C(=O)[C@@]12C` was -0.1%; that for `O=C(CSc1nnc(CNC(=O)c2ccc(F)cc2)o1)Nc1ccc2c(c1)OCO2` was 8.3%; that for `COCCN1C(=O)N(c2ccc(Cl)cc2)C(=O)C1CC(=O)Nc1cc(OC)cc(OC)c1` (stereo not drawn) was -2.6%.
In the case of `COc1ccc(-c2ccc(CCC(=O)O)n2NC(=O)c2ccc(C(C)(C)C)cc2)cc1` it was -6.8%.
In the case of `CCc1ccccc1NC(=S)Nc1cc(OC)c(NC(=O)C(C)C)cc1OC` it was -1.1%; in that of `O=C(NCCOc1cccnc1)c1ccc(OC2CCN(Cc3ccccn3)CC2)cc1`, 99.8% (active); in that of `O=C(Nc1nnc(C2CC2)s1)c1ccccn1`, 27.4% (active).
`Cc1ccc(CNC(=O)C2CC(c3ccccc3[N+](=O)[O-])=NO2)o1` (stereo not drawn): the inhibition is 4.8%.
The value for `CC(C)C(=O)Nc1c2c(nn1-c1ccccc1)CSC2` was -4.2%; that for `Cc1[nH]c2ccc(C(=O)N3CCN(C)CC3)cc2c1C` was 0.4%; that for `Cc1cc(C(=O)NC2CC(C)(C)Cc3c2cnn3-c2ccccc2)n[nH]1` (stereo not drawn) was 7.1%.
In the case of `COc1cc2c(cc1O)[C@H](Cc1ccc(Oc3cc(C[C@@H]4NCCc5cc(OC)c(O)cc54)ccc3O)cc1)NCC2` it was 1.5%.
In the case of `CCOc1cccc(-n2nnnc2-c2ccc(OC)cc2)c1` it was 58.4% (active).
